Test results published in PubChem BioAssay (Tox21).
Results filed as inconclusive are left out. Values without a mark were called inactive. Activity calls are given as the source filed them. Unless noted, the call rests on the fitted dose curve.

System: not listed separately
Test: qHTS assay to identify small molecule antagonists of the estrogen related receptor signaling pathway with the pleiotropic PPARgamma coactivator (PGC) from Tox21 10K library (AID 1224841; call rule not given here; further: actives are mostly falling curves and most rising ones were filed inactive; nearly all actives have a fitted effect of over 50% in size)
Conditions: PGC/ERR reporter cell line, ONE-Glo luciferase, 18 h; series mostly up to 92.4 µM; activity, negative = inhibition: at the top concentration
Summary of the method: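 qHTS antagonist format: PGC/ERR cells, 2k/well, compound in DMSO by pin transfer after 6 h attachment, 18 h treatment at 37 C, One-Glo luminescence read at 30 min.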
On the % scale 0 is the no-effect control and ±100 the full control effect.

Compared with `CCCCCCOC(=O)CC`, `CCCCCCCCOS(=O)(=O)O` is lower in “activity, negative = inhibition” value: 9.06% for the first, 2.01% for the second.

Compared with `O=S(=O)(O)CCN1CCN(CCO)CC1`, `COCCOCCOCCOCCOCCO` is higher in “activity, negative = inhibition” value: -4.11% for the first, 0.876% for the second.

First: CC(C)(C)c1n[nH]c(=S)n(N)c1=O
Second: CC(C)(C)NC(N)=O
The “activity, negative = inhibition” value of the first is lower: -9.17% for the first, -0.322% for the second.

Compared with `C=C(C)C(=O)OCC(C)(C)COC(=O)C(=C)C`, `N#Cc1ccc(C(=O)O)cc1` is lower in “activity, negative = inhibition” value: 11.5% for the first, 4.98% for the second.

First: CCCCCCCCSCC
Second: On1nnc2ccccc21
The “activity, negative = inhibition” value of the first is higher: 5.85% for the first, 1.85% for the second.

With `Cc1nc2n(c(=O)c1CCN1CCC(c3noc4cc(F)ccc34)CC1)CCC[C@H]2O` the activity, negative = inhibition was -0.225% [at 19 µM].

First: NC(CO)C(=O)NNCc1ccc(O)c(O)c1O (stereo unspecified)
Second: CCOc1cc(NC(C)=O)ccc1C(=O)OC
The “activity, negative = inhibition” value of the first is higher: 8.42% [at 42.5 µM] for the first, -2.26% [at 42.5 µM] for the second.

Going from `CC(=O)NCc1c(I)c(NC(C)=O)c(I)c(C(=O)O)c1I` to `COc1cc(C(=S)N2CCOCC2)cc(OC)c1OC`, the “activity, negative = inhibition” value falls from 6.08% [at 42.5 µM] to 1.18% [at 42.5 µM].

For `COc1ccc(C2CNC(=O)C2)cc1OC1CCCC1` (stereo unspecified), the “activity, negative = inhibition” value was 4.24% [at 42.5 µM].

For `CN1CCN(CC(=O)N2c3ccccc3C(=O)Nc3cccnc32)CC1`, the activity, negative = inhibition was 2.2% [at 8.39 µM].

System: not listed separately
Test: qHTS assay to identify small molecule agonists of the estrogen related receptor signaling pathway with the pleiotropic PPARgamma coactivator (PGC) from Tox21 10K library (AID 1224842; active means well fitted activation curve with a large enough effect in the repeat runs; further: nearly all actives have a fitted effect of over 15% in size)
Conditions: PGC/ERR reporter cell line, luciferase ONE-Glo, 18 h; series mostly up to 92.4 µM; activation: at the top concentration
Summary of the method: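 PGC/ERR reporter cell line, 2,000 cells per well, incubated 6 h at 37 C before 23 nL compound in DMSO was added. After 18 h at 37 C, One-Glo luminescence read following 30 min at room temperature.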

Going from `CCCCCCOC(=O)CC` to `CCCCCCCCOS(=O)(=O)O`, the “activation” value falls from 3.94% to 0.621%.

Compared with `O=S(=O)(O)CCN1CCN(CCO)CC1`, `COCCOCCOCCOCCOCCO` is higher in “activation” value: -1.26% for the first, 0.271% for the second.

Going from `CC(C)(C)c1n[nH]c(=S)n(N)c1=O` to `CC(C)(C)NC(N)=O`, the “activation” value rises from -2.8% to 0.0547%.

First: C=C(C)C(=O)OCC(C)(C)COC(=O)C(=C)C
Second: N#Cc1ccc(C(=O)O)cc1
The “activation” value of the first is higher: 3.53% for the first, 1.69% for the second.

Compared with `CCCCCCCCSCC`, `On1nnc2ccccc21` is lower in “activation” value: 1.84% for the first, 0.621% for the second.

With `Cc1nc2n(c(=O)c1CCN1CCC(c3noc4cc(F)ccc34)CC1)CCC[C@H]2O` the activation was -0.0623% [at 19 µM].

Going from `NC(CO)C(=O)NNCc1ccc(O)c(O)c1O` (stereo unspecified) to `CCOc1cc(NC(C)=O)ccc1C(=O)OC`, the “activation” value falls from 2.39% [at 42.5 µM] to -0.834% [at 42.5 µM].

Compared with `CC(=O)NCc1c(I)c(NC(C)=O)c(I)c(C(=O)O)c1I`, `COc1cc(C(=S)N2CCOCC2)cc(OC)c1OC` is lower in “activation” value: 2.13% [at 42.5 µM] for the first, -0.0994% [at 42.5 µM] for the second.

For `COc1ccc(C2CNC(=O)C2)cc1OC1CCCC1` (stereo unspecified), the “activation” value was 1.29% [at 42.5 µM].

`CN1CCN(CC(=O)N2c3ccccc3C(=O)Nc3cccnc32)CC1` showed an activation of 0.61% [at 8.39 µM].

Target: Thyrotropin receptor (Homo sapiens) (UniProt P16473)
Sequence (P16473 whole entry, looked up): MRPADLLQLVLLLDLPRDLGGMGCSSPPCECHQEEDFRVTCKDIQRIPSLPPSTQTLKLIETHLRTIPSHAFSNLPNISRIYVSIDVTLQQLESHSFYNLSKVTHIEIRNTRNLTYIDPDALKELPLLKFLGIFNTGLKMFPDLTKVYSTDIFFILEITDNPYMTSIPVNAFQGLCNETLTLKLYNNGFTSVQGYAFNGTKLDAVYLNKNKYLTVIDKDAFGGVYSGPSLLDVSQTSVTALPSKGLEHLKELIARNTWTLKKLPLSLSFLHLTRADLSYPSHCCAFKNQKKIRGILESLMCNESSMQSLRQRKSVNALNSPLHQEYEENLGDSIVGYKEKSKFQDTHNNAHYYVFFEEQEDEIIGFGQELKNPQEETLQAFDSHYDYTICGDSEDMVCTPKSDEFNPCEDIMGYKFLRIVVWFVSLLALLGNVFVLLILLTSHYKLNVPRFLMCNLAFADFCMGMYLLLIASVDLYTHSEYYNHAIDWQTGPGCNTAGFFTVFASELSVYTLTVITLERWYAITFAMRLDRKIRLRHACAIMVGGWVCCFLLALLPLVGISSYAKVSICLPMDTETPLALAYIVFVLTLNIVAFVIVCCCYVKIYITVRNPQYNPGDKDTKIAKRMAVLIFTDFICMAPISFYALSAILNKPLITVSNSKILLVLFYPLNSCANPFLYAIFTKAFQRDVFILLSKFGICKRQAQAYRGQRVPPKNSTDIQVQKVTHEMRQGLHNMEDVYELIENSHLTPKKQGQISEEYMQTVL
Test: qHTS assay to identify small molecule agonists of the thyroid stimulating hormone receptor (TSHR) signaling pathway (AID 1224843); further: nearly all actives have a fitted effect of over 45% in size; further: potency means the concentration at half of the fitted maximal effect
Conditions: TSHR-HEK293 cells, cAMP HTRF, agonist mode, 30 min; series mostly up to 92.4 µM; activation: at the top concentration
Summary of the method: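 Steps: seed 800 TSHR-HEK293 cells per well; add test compound and hold 30 min at ambient temperature; dispense cAMP-d2 then anti-cAMP cryptate; incubate 1 h at ambient; measure fluorescence intensity.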

Going from `CN(CCOc1ccc(NS(C)(=O)=O)cc1)CCc1ccc(NS(C)(=O)=O)cc1` to `Cc1ccccc1C(=O)Nc1ccc(C(=O)N2CCCC(N(C)C)c3ccccc32)cc1` (stereo unspecified), the “activation” value falls from 10.8% [at 42.5 µM] to 1.3% [at 42.5 µM].

Compared with `Cc1cc(C(C)(C)C)c(O)c(C)c1CC1=NCCN1`, `CCOC(=O)c1ncn2c1CN(C)C(=O)c1cc(F)ccc1-2` is lower in “activation” value: 0.415% [at 42.5 µM] for the first, -0.905% [at 42.5 µM] for the second.

Compared with `NS(=O)(=O)c1ccc(NC(=O)CCC(=O)O)cc1`, `CC(C)(C)c1nnc(NS(=O)(=O)c2ccc(N)cc2)s1` is lower in “activation” value: 7.02% [at 42.5 µM] for the first, 6.91% [at 42.5 µM] for the second.

First: O=C(CCNNC(=O)c1ccncc1)NCc1ccccc1
Second: CCOc1cc(NC(C)=O)ccc1C(=O)OC
The “activation” value of the first is lower: 3.27% [at 42.5 µM] for the first, 3.91% [at 42.5 µM] for the second.

Compared with `CC(C)NCC(O)COc1cccc2[nH]ccc12` (stereo unspecified), `CC(C)NCC(O)COc1ccc(COCCOC(C)C)cc1` (stereo unspecified) is lower in “activation” value: -0.0652% [at 42.5 µM] for the first, -0.446% [at 42.5 µM] for the second.

Compared with `O=C1CC(c2ccc(Cl)cc2)CC(=O)N1`, `COc1ccc(C2CNC(=O)C2)cc1OC1CCCC1` (stereo unspecified) is lower in “activation” value: 4.78% [at 42.5 µM] for the first, 4.18% [at 42.5 µM] for the second.

Compared with `CCCN1C[C@H](CSC)C[C@@H]2c3cccc4[nH]cc(c34)C[C@H]21`, `COCCOC(=O)C1=C(C)NC(C)=C(C(=O)OC(C)C)C1c1cccc([N+](=O)[O-])c1` (stereo unspecified) is lower in “activation” value: 1.26% [at 42.5 µM] for the first, -5.53% [at 42.5 µM] for the second.

First: CC(=O)NCc1c(I)c(NC(C)=O)c(I)c(C(=O)O)c1I
Second: COc1cc(C(=S)N2CCOCC2)cc(OC)c1OC
The “activation” value of the first is higher: 4.32% [at 42.5 µM] for the first, 2.1% [at 42.5 µM] for the second.

For `CN1C(C)(C)CCCC1(C)C`, the “activation” value was -5.03% [at 42.5 µM].

Compared with `O=S(=O)(O)CCN1CCN(CCO)CC1`, `CCCCCCCCOS(=O)(=O)O` is higher in “activation” value: 2.66% for the first, 3.08% for the second.

First: CC(C)(C)c1n[nH]c(=S)n(N)c1=O
Second: Cc1ccc(C=O)cc1C
The “activation” value of the first is lower: -3.13% for the first, 8.74% for the second.

Compared with `CCC(C)NC(N)=O` (stereo unspecified), `CCCCCCCCSCC` is higher in “activation” value: -2.76% for the first, -2.29% for the second.

Going from `C=C(C)C1CCC(C)(O)CC1` (stereo unspecified) to `CC(C)N(c1ccccc1)C(C)C`, the “activation” value rises from 0.739% to 5.75%.

First: On1nnc2ccccc21
Second: COCCOCCOCCOCCOCCO
The “activation” value of the first is lower: 1.36% for the first, 5.47% for the second.

For `C=CCCCCCCCCCCCC`, the “activation” value was -3.66%.

In the case of `Oc1cn2c(n1)Nc1ccc(Cl)c(Cl)c1C2`, the Potency is reported as 730 nM (active).

Compared with `Cc1nc2n(c(=O)c1CCN1CCC(c3noc4cc(F)ccc34)CC1)CCC[C@H]2O`, `N[C@@H](COP(=O)(O)O)C(=O)O` is higher in activation: -7.95% [at 19 µM] for the first, 7.34% [at 19 µM] for the second.

For `CN1CCN(CC(=O)N2c3ccccc3C(=O)Nc3cccnc32)CC1`, the activation was 3.54% [at 8.39 µM].
